{
  "source": "PubChem BioAssay AID1259416",
  "about": "(Broad Institute, 2018)",
  "note": "Where “and” joins values, the source holds several entries; their conditions need not be identical. Identical values can stand only once. Screen size: about 69,000 compounds; about 2,600 (3.8%) were called active. This is one part of a sample in which actives are shown more often than they occur. No stated cut-off is given here; in the data, active means activity change below about -70% (passing the limit was not always enough); inconclusive means no clear call, values can overlap the other calls.",
  "data": [
    {"assay": "T. gondii growth inhibition with IFN-gamma, primary screen, cell-based (AID 1259416);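 further: host cells are HeLa cells infected with Toxoplasma gondii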", "details": "Toxoplasma gondii growth in IFN-gamma-treated host cells; stronger effect = lower value; concentration not given here", "values": [
      {"smiles": "O=C(Cn1ncc2c(N3CCN(c4ccccn4)CC3)ncnc21)Nc1cc(F)ccc1F", "activity change, negative = inhibition": "-34% (inactive)"},
      {"smiles": "COc1cccc(-c2cccc3[nH]ccc23)n1", "activity change, negative = inhibition": "35.3% (inactive)"},
      {"smiles": "Cc1ccc(C(=O)NC(=S)Nc2cccc(NC(=O)c3ccccc3)c2)cc1C", "activity change, negative = inhibition": "-63.6% (inactive)"},
      {"smiles": "O=C(/C=C/c1ccc(CN(CCO)CCc2c[nH]c3ccccc23)cc1)NO", "activity change, negative = inhibition": "-85.7% (active)"},
      {"smiles": "COCCN1CC2(CCOCC2)c2cc(NC(=O)C3CCC3)ccc21", "activity change, negative = inhibition": "-48.6% (inactive)"},
      {"smiles": "Cc1nc(N2CCCC2)nc2c1CCN(C(=O)Nc1ccccc1F)CC2", "activity change, negative = inhibition": "-2.86% (inactive)"},
      {"smiles": "C[C@H]1CN([C@@H](C)CO)C(=O)c2ccccc2-c2ccccc2CO[C@H]1CN(C)S(=O)(=O)c1cccc(C#N)c1", "activity change, negative = inhibition": "5.72% (inactive)"},
      {"smiles": "O=C(c1cnccn1)N1CCC2(CC(=O)N(c3cccc(F)c3)C2)C1", "note": "(centres undefined)", "activity change, negative = inhibition": "-1.06% (inactive)"},
      {"smiles": "O=C(Nc1cccc(Cl)c1)c1c(O)c2cccnc2n(-c2ccc(F)cc2)c1=O", "activity change, negative = inhibition": "195% (inactive)"},
      {"smiles": "c1ccc(N2CCC3(COCCN(c4ncccn4)C3)C2)nc1", "note": "(centres undefined)", "activity change, negative = inhibition": "-3.03% (inactive)"},
      {"smiles": "COc1ccccc1CCC(=O)N1CCC2(CC1)Nc1cccnc1NC2=NC(C)(C)C", "activity change, negative = inhibition": "74.7% (inactive)"},
      {"smiles": "COCc1ccc(C(=O)Nc2ccc3nc(C)[nH]c3c2)o1", "activity change, negative = inhibition": "-55.3% (inactive)"},
      {"smiles": "O=C1NCCc2[nH]c(-c3ccncc3)cc21", "activity change, negative = inhibition": "-85.6% (active)"},
      {"smiles": "COc1ccc(-c2nc3ccccc3n2-c2cc(C(C)(C)C)c(O)c(C(C)(C)C)c2)cc1", "activity change, negative = inhibition": "-86.1% (active)"},
      {"smiles": "Cc1ccc(S(=O)(=O)Nc2cncc(C(=O)NCC(C)C)c2)cc1", "activity change, negative = inhibition": "-16.9% (inactive)"},
      {"smiles": "Cc1nc(Nc2ccc(Cl)cc2)sc1C(=O)c1ccncc1", "activity change, negative = inhibition": "0.796% (inactive)"},
      {"smiles": "FC(F)(F)c1cccc2c(N3CCN(C4CCOCC4)CC3)ccnc12", "activity change, negative = inhibition": "-46.1% (inactive)"},
      {"smiles": "Cc1ccc(NC(=O)CN2C(=O)CCc3cc(S(=O)(=O)N4CCCCC4C)ccc32)cc1N(C)C", "note": "(centres undefined)", "activity change, negative = inhibition": "-103% (active)"},
      {"smiles": "C[C@@H](O)C#Cc1ccc([C@H]2[C@@H](CO)N3CCCCN(CC4CC4)C[C@@H]23)cc1", "activity change, negative = inhibition": "-5.07% (inactive)"},
      {"smiles": "Cc1cc(Nc2cc(CN3CCOCC3)c3nc(C)c(Cc4ccc(Cl)cc4F)n3n2)n[nH]1", "activity change, negative = inhibition": "-78.1% (active)"},
      {"smiles": "C=CCn1cc(-c2c(-c3ccccc3)ncn2CCc2ccccn2)cn1", "activity change, negative = inhibition": "-1.4% (inactive)"},
      {"smiles": "O=C1CC(c2cccnc2)c2cnn(CC3CC3)c2N1", "note": "(centres undefined)", "activity change, negative = inhibition": "6.49% (inactive)"},
      {"smiles": "Cc1nc2nc(Cc3ccc(Cl)cc3)[nH]n2c(=O)c1Cc1ccccc1", "activity change, negative = inhibition": "4.81% (inactive)"},
      {"smiles": "C/C(=N/N1CCN(Cc2cccc3ccccc23)CC1)c1cccnc1", "activity change, negative = inhibition": "-96% (active)"},
      {"smiles": "COc1cc(COC2CN(C(=O)c3csc(SC)n3)CC(=O)N(C(C)C)C2)cc(OC)c1", "note": "(centres undefined)", "activity change, negative = inhibition": "-6.26% (inactive)"},
      {"smiles": "COc1cccc(-n2c(=O)c(C(=O)Nc3ccccc3F)c(O)c3cccnc32)c1", "activity change, negative = inhibition": "40% (inactive)"},
      {"smiles": "Brc1ccc(CSc2cccc3cccnc23)cc1", "activity change, negative = inhibition": "-110% (active)"},
      {"smiles": "COc1ccc(NC(=O)N2CCc3nc(-c4ccccc4)sc3C2)cc1OC", "activity change, negative = inhibition": "32.4% (inactive)"},
      {"smiles": "COc1ccc(S(=O)(=O)Nc2ccc3c(c2)C(=O)N([C@@H](C)CO)C[C@@H](C)[C@H](CN(C)Cc2ccc(C(F)(F)F)cc2)OCCCC[C@@H](C)O3)cc1", "activity change, negative = inhibition": "-112% (active)"},
      {"smiles": "Cn1nnc(-c2ccc(C(=O)NC(CN3CCCCC3)c3ccccc3)cc2)n1", "note": "(centres undefined)", "activity change, negative = inhibition": "-0.396% (inactive)"},
      {"smiles": "OCCn1c(-c2ccc(-c3ccn[nH]3)cc2)nc2ccccc21", "activity change, negative = inhibition": "92.2% (inactive)"},
      {"smiles": "COc1ccc(NC(=O)c2cccc(CN3C[C@@H](C)O[C@@H](C)C3)c2)cc1", "activity change, negative = inhibition": "26.7% (inactive)"},
      {"smiles": "COc1cccc(-c2nc3c(s2)CN(C(=O)Nc2ccc(C)c(F)c2)CC3)c1", "activity change, negative = inhibition": "-89.9% (active)"},
      {"smiles": "COc1ccc(-c2nc(C)c(CCNS(=O)(=O)c3ccccc3)s2)cc1OC", "activity change, negative = inhibition": "132% (inactive)"},
      {"smiles": "CC(C)Oc1cccc(-c2csc(C(N)=O)c2)c1", "activity change, negative = inhibition": "65.6% (inactive)"},
      {"smiles": "COCCn1c(C(=O)NCCCN(C)C)cc2c1c1ccccc1n2C", "activity change, negative = inhibition": "-12.8% (inactive)"},
      {"smiles": "CC(=O)N1C[C@@H]2[C@H](c3ccccc31)[C@H](CO)N2Cc1ccc(Cl)cc1", "activity change, negative = inhibition": "2.64% (inactive)"},
      {"smiles": "CCc1cn[nH]c1C1CCN(C(=O)C2COc3c(cccc3OC)C2)CC1", "note": "(centres undefined)", "activity change, negative = inhibition": "-0.504% (inactive)"},
      {"smiles": "Cc1ccsc1C(=O)N1CCCC2(C1)Nc1cccnc1NC2=NC1CCCC1", "note": "(centres undefined)", "activity change, negative = inhibition": "-22.8% (inactive)"},
      {"smiles": "COc1ccc2cc(-c3ccccc3NC(=O)CN)ccc2c1", "activity change, negative = inhibition": "70.1% (inactive)"},
      {"smiles": "CCC(=O)Nc1ccc(-c2nc(Cn3cccn3)c(C)o2)cc1", "activity change, negative = inhibition": "61.8% (inactive)"},
      {"smiles": "CCN1CCO[C@H]2CN(S(=O)(=O)c3cccs3)CC[C@@H]2C1", "activity change, negative = inhibition": "1.58% (inactive)"},
      {"smiles": "COCc1cnc2n1CCN(C(=O)c1oc3ccccc3c1C)C2C", "note": "(centres undefined)", "activity change, negative = inhibition": "1.32% (inactive)"},
      {"smiles": "CN1Cc2ccccc2CC2(CCN(Cc3ccsc3)CC2)C1=O", "activity change, negative = inhibition": "0.416% (inactive)"},
      {"smiles": "CNC[C@H]1OCCCC[C@@H](C)Oc2ccc(NS(=O)(=O)c3ccc(F)cc3)cc2C(=O)N([C@H](C)CO)C[C@H]1C", "activity change, negative = inhibition": "193% (inactive)"},
      {"smiles": "CN1C2CCN(Cc3nccs3)CC2C[C@H]1Cn1cncn1", "note": "(some centres undefined)", "activity change, negative = inhibition": "4.21% (inactive)"},
      {"smiles": "Cc1ccc(-c2cc(C(=O)Nc3ccc4c(c3)N(S(C)(=O)=O)CCC4)[nH]n2)cc1", "activity change, negative = inhibition": "-78.5% (active)"},
      {"smiles": "CCOC(=O)c1oc2ccc(S(=O)(=O)Nc3ccc4[nH]c(=O)[nH]c4c3)cc2c1C", "activity change, negative = inhibition": "75.3% (inactive)"},
      {"smiles": "CCc1ccccc1NC(=O)c1nnn(Cc2nc(-c3ccccc3C)oc2C)c1C", "activity change, negative = inhibition": "-107% (active)"},
      {"smiles": "COCCC(=O)c1cc2c(s1)CCN2c1ccc(C)nn1", "activity change, negative = inhibition": "59.6% (inactive)"},
      {"smiles": "O=C(NCCc1nnc2n1CCNCC2)C1(c2ccccc2)CC12CCCC2", "note": "(centres undefined)", "activity change, negative = inhibition": "-3.83% (inactive)"},
      {"smiles": "C[C@H]1CN([C@@H](C)CO)C(=O)c2cccc(NC(=O)C3CCOCC3)c2O[C@@H]1CN(C)C(=O)Nc1cccc2ccccc12", "activity change, negative = inhibition": "5.47% (inactive)"},
      {"smiles": "COc1ccc2c3c(n(C)c2c1)[C@H](CO)N(Cc1ccccc1Cl)CC31CN(C(=O)CN(C)C)C1", "activity change, negative = inhibition": "-29.5% (inactive)"},
      {"smiles": "Cc1ccc(O)c(CCc2ccccc2)n1", "activity change, negative = inhibition": "8.51% (inactive) and 1.67% (inactive)"}
    ]}
  ]
}
